What all share (set-up): scale not given: direction of the effect not stated beside the values
In experiment [1] the target is Protein translocase subunit SecA (Escherichia coli (strain K12)) (UniProt P10408). Briefly: Assay to Identify E. coli SecA ATPase Inhibitors. The format is functional. Particulars: 30 µM.
The target in experiment [2] is T1, Ubiquitin-activating enzyme e1, putative (Leishmania donovani (strain BPK282A1)) (UniProt E9BSI1).
T1 sequence (whole entry): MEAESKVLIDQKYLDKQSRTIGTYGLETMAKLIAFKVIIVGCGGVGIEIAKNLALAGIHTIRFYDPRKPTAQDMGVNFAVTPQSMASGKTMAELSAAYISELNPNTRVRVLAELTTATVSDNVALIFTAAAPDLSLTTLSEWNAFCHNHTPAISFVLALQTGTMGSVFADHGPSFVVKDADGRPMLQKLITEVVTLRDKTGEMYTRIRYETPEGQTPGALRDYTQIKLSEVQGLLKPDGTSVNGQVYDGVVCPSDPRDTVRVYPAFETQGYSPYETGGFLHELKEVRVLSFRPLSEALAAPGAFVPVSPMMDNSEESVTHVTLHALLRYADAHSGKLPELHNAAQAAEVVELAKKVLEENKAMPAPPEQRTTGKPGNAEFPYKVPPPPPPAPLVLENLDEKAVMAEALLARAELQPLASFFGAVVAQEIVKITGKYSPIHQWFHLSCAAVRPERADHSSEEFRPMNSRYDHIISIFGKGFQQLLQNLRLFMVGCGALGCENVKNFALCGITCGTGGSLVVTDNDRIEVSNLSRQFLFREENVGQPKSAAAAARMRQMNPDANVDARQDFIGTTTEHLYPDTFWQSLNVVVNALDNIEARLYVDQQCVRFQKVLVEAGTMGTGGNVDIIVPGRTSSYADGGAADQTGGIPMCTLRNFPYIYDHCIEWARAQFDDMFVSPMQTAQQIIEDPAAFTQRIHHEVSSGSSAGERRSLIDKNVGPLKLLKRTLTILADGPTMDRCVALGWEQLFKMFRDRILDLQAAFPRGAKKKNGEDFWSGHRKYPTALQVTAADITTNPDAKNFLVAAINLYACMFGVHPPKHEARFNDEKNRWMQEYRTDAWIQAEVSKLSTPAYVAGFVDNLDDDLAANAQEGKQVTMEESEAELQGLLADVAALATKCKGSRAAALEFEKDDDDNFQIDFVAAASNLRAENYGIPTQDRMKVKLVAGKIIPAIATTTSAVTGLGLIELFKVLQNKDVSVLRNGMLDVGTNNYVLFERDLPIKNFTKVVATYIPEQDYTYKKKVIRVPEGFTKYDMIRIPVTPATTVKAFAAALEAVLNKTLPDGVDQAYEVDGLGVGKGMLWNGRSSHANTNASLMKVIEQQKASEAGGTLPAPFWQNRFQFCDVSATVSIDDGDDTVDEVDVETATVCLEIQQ
The experiment is described as follows: Leishmania donovani Ubiquitin Activating Enzyme (LdE1). The following applies: 30 µM. The format is functional.

Experiment [3] concerns the target AMP-activated protein kinase, AMPK (Homo sapiens) (UniProt P54646+O43741+P54619+Q9UGJ0+Q9Y478+Q13131+Q9UGI9). Briefly: AMP-dependent Kinase enzyme assay. An in vitro enzyme assay that detects ADP turnover that is directly proportional to AMPK activity. This uses naive AMPK that is activated during the assay with MK-8722. The following applies: 30 µM. The format is functional.

Experiment [4] has as its target Sialic acid-binding Ig-like lectin 9 (Homo sapiens) (UniProt Q9Y336). Briefly: Hs-Siglec9 ALPHAscreen SOP 20170721. The following applies: 10 µM. (In general: In Alpha technology, singlet oxygen from a donor bead excites a nearby acceptor bead.)
The subject of a further experiment is Trypanosoma cruzi. Briefly: Trypanosoma cruzi phosphomannomutase and mannose-1-phosphate guanylyltransferase assay. The format is functional. The following applies: 10 µM.
In experiment [5] the target is T2, Arginase-2, mitochondrial (Homo sapiens) (UniProt P78540).
T2 sequence (whole entry): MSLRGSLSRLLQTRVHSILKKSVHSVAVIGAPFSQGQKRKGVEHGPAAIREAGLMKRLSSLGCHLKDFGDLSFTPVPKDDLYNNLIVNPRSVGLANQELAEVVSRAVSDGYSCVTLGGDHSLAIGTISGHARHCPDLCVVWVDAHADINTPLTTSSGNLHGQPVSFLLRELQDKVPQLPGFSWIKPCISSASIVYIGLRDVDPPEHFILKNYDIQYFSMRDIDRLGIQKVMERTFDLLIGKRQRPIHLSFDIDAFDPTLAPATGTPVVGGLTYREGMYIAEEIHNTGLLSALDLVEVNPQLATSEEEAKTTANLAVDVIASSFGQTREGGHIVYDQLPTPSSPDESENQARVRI
The experiment is described as follows: in vitro enzyme assay to detect the production of urea directly proportional to the activity of Arginase II. Also: in the data most compounds retested in dose-response had high values. The following applies: 33.3 µM. The format is functional.

Experiment [6] concerns the target T3, Proteasome subunit beta (Trypanosoma cruzi) (UniProt O96673).
T3 sequence (whole entry): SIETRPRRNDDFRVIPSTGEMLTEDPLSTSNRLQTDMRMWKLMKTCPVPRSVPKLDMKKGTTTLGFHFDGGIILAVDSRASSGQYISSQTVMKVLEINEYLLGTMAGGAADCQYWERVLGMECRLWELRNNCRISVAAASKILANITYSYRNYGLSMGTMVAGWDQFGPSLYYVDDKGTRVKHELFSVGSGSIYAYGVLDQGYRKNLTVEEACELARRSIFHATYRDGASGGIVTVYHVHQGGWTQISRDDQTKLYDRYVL
Briefly: Trypanosoma cruzi proteasome chymotrypsin-like activity (TcProtChymo) assay. Also: in the data most compounds retested in dose-response had high values. The format is functional. Particulars: 9.37 µM.

For another experiment, the species on record is Homo sapiens. Briefly: To identify inhibition of the IFN signalling (Jak-Stat) pathway via expression of an eGFP reporter gene under the control of an IFN-stimulated response element (ISRE) containing MxA promoter. The format is functional. The following applies: 30 µM.
For experiment [7], the target named is T4, Tyrosyl-tRNA synthetase, putative (Trypanosoma cruzi (strain CL Brener)) (UniProt Q4DSP6).
T4 sequence (whole entry): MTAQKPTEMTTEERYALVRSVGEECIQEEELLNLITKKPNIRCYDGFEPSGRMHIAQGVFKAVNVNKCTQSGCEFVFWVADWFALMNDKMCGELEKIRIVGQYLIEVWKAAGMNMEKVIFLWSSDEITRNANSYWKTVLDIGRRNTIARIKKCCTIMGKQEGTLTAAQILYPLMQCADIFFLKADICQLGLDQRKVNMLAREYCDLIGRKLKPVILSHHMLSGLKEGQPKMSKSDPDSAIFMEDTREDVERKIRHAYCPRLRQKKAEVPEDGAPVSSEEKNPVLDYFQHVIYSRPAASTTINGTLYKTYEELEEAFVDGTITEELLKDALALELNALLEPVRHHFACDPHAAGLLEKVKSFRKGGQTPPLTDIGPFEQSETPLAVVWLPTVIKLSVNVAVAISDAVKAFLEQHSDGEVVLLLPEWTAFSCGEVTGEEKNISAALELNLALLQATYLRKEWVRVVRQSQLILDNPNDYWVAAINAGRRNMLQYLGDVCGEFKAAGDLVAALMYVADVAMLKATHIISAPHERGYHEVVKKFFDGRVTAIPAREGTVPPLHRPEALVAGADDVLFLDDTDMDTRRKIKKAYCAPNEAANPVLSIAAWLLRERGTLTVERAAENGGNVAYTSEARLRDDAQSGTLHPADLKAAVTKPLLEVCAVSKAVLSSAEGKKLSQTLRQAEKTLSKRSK
Briefly: Trypanosoma cruzi tyrosyl tRNA synthetase (TcYRS) _High Tyrosine SOP. Also: in the data most compounds retested in dose-response had high values. The following applies: 30 µM. In kind it is functional.

The target in experiment [8] is T4, Tyrosyl-tRNA synthetase, putative (Trypanosoma cruzi (strain CL Brener)). Briefly: Trypanosoma cruzi tyrosyl tRNA synthetase (TcYRS) SOP. In kind it is functional. The following applies: 30 µM.
Experiment [9] has as its target Chromo domain-containing protein 1 (Saccharomyces cerevisiae (strain ATCC 204508 / S288c) (Baker's yeast)) (UniProt P32657). The experiment is described as follows: ScCHD-1 Enzyme Inhibition Assay. Also: in the data most compounds retested in dose-response had high values. In kind it is functional. Particulars: 30 µM.

For some assays here: Measured potencies and affinities stand elsewhere.

Data on ten compounds can be found in ChEMBL document CHEMBL3988442, “University of Dundee, Small-Polar-MMV Screening Library” (2021).

Chain of Protein translocase subunit SecA (Escherichia coli (strain K12)) (P10408 whole entry): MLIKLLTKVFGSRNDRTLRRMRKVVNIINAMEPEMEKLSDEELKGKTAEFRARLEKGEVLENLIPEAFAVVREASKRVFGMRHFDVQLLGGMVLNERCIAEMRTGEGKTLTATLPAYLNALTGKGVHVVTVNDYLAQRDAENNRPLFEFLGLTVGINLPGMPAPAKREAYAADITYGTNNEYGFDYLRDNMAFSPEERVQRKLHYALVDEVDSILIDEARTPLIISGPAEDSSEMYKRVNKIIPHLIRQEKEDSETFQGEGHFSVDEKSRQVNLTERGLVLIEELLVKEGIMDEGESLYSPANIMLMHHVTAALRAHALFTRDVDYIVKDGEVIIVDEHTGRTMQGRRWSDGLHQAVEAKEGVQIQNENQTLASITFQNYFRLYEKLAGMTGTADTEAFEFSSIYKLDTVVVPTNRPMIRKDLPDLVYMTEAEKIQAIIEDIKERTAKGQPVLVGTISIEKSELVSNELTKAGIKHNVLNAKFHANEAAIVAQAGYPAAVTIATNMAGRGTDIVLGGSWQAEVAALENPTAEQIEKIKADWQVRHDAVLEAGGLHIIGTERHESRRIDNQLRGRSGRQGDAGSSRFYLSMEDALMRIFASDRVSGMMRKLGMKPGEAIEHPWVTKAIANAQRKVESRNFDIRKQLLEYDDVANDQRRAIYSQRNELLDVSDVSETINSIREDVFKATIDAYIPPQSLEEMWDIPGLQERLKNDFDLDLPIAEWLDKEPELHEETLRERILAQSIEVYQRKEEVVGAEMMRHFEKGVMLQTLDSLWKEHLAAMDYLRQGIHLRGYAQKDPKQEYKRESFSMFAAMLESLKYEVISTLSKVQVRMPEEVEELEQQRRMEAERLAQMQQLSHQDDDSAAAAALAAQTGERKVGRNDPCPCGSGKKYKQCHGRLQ
Chain of Chromo domain-containing protein 1 (Saccharomyces cerevisiae (strain ATCC 204508 / S288c) (Baker's yeast)) (P32657 whole entry, the tested form may be a part): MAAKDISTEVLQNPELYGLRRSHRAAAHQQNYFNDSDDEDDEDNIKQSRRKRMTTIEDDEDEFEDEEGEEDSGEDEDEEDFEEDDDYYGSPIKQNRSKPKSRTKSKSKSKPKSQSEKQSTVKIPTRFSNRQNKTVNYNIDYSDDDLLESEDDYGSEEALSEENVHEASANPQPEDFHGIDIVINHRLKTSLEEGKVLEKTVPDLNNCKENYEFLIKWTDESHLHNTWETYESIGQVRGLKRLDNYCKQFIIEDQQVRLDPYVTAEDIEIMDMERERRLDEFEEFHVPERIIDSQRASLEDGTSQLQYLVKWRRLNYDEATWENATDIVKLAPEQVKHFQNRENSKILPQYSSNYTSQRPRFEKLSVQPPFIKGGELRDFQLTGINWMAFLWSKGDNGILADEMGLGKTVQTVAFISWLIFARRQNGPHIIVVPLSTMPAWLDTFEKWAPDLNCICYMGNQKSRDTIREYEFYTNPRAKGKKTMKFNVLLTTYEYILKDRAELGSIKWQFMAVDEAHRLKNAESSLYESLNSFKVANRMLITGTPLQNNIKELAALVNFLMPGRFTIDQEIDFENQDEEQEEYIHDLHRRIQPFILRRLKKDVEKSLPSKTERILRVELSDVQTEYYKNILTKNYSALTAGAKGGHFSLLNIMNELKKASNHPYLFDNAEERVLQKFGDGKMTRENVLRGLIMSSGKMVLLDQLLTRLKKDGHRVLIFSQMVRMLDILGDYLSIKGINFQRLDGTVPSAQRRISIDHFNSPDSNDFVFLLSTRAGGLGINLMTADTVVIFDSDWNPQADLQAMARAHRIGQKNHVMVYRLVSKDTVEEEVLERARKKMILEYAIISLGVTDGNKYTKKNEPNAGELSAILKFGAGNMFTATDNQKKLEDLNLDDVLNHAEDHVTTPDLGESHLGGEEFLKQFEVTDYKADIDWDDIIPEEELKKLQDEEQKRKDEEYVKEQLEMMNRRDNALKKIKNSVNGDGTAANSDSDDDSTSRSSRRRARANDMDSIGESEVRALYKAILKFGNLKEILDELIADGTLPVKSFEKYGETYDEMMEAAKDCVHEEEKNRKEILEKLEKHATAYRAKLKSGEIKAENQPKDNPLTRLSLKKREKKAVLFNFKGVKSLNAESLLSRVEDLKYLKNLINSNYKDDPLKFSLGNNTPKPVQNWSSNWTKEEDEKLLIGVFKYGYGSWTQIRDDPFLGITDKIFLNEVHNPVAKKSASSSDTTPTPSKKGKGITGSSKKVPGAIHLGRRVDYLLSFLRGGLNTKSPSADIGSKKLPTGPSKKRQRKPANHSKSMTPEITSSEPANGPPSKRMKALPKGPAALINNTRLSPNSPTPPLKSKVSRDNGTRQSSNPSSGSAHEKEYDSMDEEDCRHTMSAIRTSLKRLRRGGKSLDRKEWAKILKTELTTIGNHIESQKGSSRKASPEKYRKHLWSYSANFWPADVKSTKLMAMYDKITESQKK
Chain of Sialic acid-binding Ig-like lectin 9 (Homo sapiens) (Q9Y336 whole entry): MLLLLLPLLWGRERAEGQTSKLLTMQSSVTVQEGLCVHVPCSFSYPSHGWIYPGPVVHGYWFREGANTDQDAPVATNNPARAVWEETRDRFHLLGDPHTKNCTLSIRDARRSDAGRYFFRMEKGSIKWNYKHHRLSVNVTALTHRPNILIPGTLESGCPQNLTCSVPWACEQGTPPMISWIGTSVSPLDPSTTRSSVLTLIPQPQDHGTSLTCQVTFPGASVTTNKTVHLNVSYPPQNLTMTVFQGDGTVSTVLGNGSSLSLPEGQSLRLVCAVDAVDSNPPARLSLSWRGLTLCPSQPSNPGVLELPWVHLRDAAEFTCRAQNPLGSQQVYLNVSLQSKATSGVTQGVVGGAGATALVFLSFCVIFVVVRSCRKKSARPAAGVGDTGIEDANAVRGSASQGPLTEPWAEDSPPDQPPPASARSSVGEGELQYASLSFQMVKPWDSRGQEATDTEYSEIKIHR

In the case of `CC(Cn1cccn1)NC(=O)Nc1ccc(N(C)C)nc1` (stereo not given), the Percent Effect is -4.33% in experiment [1]; 1.39% in experiment [2]; -12.7% in [3]; -12% in [4]; -7.09% in the experiment on Trypanosoma cruzi; 0.883% in [5]. In addition, the Percent Effect in experiment [6] was 22.3%; in the experiment filed under Homo sapiens, 10.8%; in experiment [7], 1.05%; in experiment [8], -2.56%; in [9], -1.82%.

For the compound `Cc1cccc(OCCC(=O)N(C)CCC#N)c1C`, the Percent Effect in [1] is -4.33%; in experiment [2], 2.63%; in experiment [3], 12.1%; in experiment [4] it was 7.74%; in the experiment on Trypanosoma cruzi, -5.16%; in experiment [5] it was -5.92%. Further, the Percent Effect in experiment [6] was 23.1%; in the experiment filed under Homo sapiens, 9.14%; in experiment [7], 4.25%; in [8] it was 10.4%; in experiment [9], -5.59%.

For `CC1c2ncc(COc3cccnc3)n2CCN1C(=O)C1=CCCC1` (stereo not given), the Percent Effect in experiment [1] is -4.3%; in experiment [2], 12%; in experiment [3], -0.286%; in experiment [4], 5.22%; in the experiment with Trypanosoma cruzi, -2.75%; in [5] it was -1.58%. Besides, the Percent Effect is 9.43% in experiment [6]; 16.6% in the experiment filed under Homo sapiens; 7.41% in [7]; 10.3% in [8]; -7.55% in [9].

In the case of `CCN1CCOC(CNCc2ccccn2)C1` (stereo not given), the Percent Effect in experiment [1] is -1.35%; in experiment [2], 0%; in [3], -15.7%; in experiment [4], 4.04%; in the experiment with Trypanosoma cruzi it was 7.19%; in experiment [5], 1.8%. The Percent Effect is -3.64% in [6]; -4.24% in the experiment listed under Homo sapiens; 8.37% in [7]; 16.1% in experiment [8]; -1.88% in experiment [9].

For the compound `CCn1cnnc1CNC(=O)N1CCN(c2cccs2)CC1`, the Percent Effect was -8.91% in experiment [1]; 5.2% in experiment [2]; -16.1% in [3]; 14.9% in experiment [4]; 14.2% in the experiment with Trypanosoma cruzi; 1.78% in [5]. Moreover, the Percent Effect in [6] was 24.3%; in the experiment filed under Homo sapiens it was 7.4%; in experiment [7], 26.2%; in experiment [8], 12.2%; in [9] it was -5.95%.

Regarding `Cc1cnn(CC2CCCN2C(=O)c2ccc3cc[nH]c3c2)c1` (stereo not given), the Percent Effect in [1] is -1.42%; in experiment [2] it was 1.27%; in experiment [3], 3.59%; in [4], 1.53%; in the experiment with Trypanosoma cruzi it was -1.33%; in experiment [5], 1.5%. The Percent Effect was 2.4% in experiment [6]; 13.8% in the experiment listed under Homo sapiens; 0% in experiment [7]; 5.06% in experiment [8]; -8.72% in [9].

As for `CCS(=O)(=O)N1CCC(c2nc3ccc(-c4ccccc4)cn3n2)CC1`, the Percent Effect in experiment [1] was -0.159%; in experiment [2], -2.74%; in experiment [3], -1.18%; in [4], 0.509%; in the experiment with Trypanosoma cruzi, 5.75%; in experiment [5], 0.399%. The Percent Effect in experiment [6] was 10%; in the experiment listed under Homo sapiens it was -3.81%; in experiment [7], -24%; in experiment [8], 8.64%; in experiment [9], 2.57%.

On to `COc1cccc(S(=O)(=O)NC(=O)COC2CCCC2)c1`, for which the Percent Effect was -1.91% in experiment [1]; 20.8% in experiment [2]; 2.89% in experiment [3]; 10.4% in experiment [4]; 2.06% in the experiment on Trypanosoma cruzi; 2.85% in experiment [5]. Further, the Percent Effect in [6] was 10.6%; in the experiment filed under Homo sapiens, 3.15%; in experiment [7], 8.74%; in [8], 24.4%; in experiment [9] it was -6.86%.

For the compound `COCCO[C@@H]1CCN(C(=O)c2ccc(C)o2)[C@@H]1Cc1cnn(C)c1`, the Percent Effect was -5.35% in [1]; -2.7% in experiment [2]; -1.64% in experiment [3]; -4.98% in experiment [4]; -2.54% in the experiment with Trypanosoma cruzi; -2.08% in [5]. The Percent Effect was 7.69% in experiment [6]; -13% in the experiment listed under Homo sapiens; 0.99% in [7]; -1.22% in [8]; 4.49% in [9].

For the compound `CC(C)n1ncc2c1NC(=O)CSC2C(C)(C)C` (stereo not given), the Percent Effect in [1] is -4%; in [2] it was 17.3%; in experiment [3], -3.06%; in [4], 7.25%; with Trypanosoma cruzi, 3.14%; in experiment [5], -3.7%. Moreover, the Percent Effect in experiment [6] is 8.69%; in the experiment listed under Homo sapiens it was 8.09%; in experiment [7], 5.29%; in experiment [8] it was 12.8%; in [9], -8.28%.
